In all, about 6,200 compounds went through this assay and about 4,800 (77%) were called active.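 Rule for the calls: active = mean inhibition at 8 µM reaching about 37%, which flags the compound as non-specific (limit read from the data); inactive = the rest.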 So high a share suggests a set chosen from earlier hits. The list is a sample of the results.

A short description of the experiment: full-length luciferase signal inhibition, confirmation, counter-screen for Mdm2/MdmX interaction inhibitor project, cell-based, single concentration, SaOS-2 (AID 504607).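 Note: p53-null SaOS-2 cells with luciferase driven by a doxycycline-inducible promoter; compound on cells about two nights before reading with doxycycline added after day one.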 Particulars: SaOS-2 full-length luciferase counterscreen, luminescence; at 8 µM; stronger effect = higher value. Background: The purpose of a counterscreen is to sort out artefacts and off-target activity.
Take `COc1ccc(OC)c(Nc2nc(-c3ccc(O)c(O)c3)cs2)c1`: the inhibition is 79.9% (active).
Next, `CC[C@]1(O)C[C@@H]2CN(CCc3c([nH]c4ccccc34)[C@@](C(=O)OC)(c3cc4c(cc3OC)N(C)[C@H]3[C@@](O)(C(=O)OC)[C@H](OC(C)=O)[C@]5(CC)C=CCN6CC[C@]43[C@@H]65)C2)C1`: 94.7% (active); `CC1(C)CCSC(/C=C/c2ccccc2)=N1`: 30.5% (inactive).
Turning to `CCN1/C(=C\c2ccc3ccccc3[n+]2CC)Sc2cc(C)ccc21`, the inhibition was 25% (inactive).
Regarding `COc1ccc(Nc2oc(-c3ccccc3Cl)nc2C#N)cc1`, the inhibition is 79% (active).
For the compound `CC1=C/C(=N\OS(=O)(=O)c2ccccc2)C=CC1=O`, the inhibition was 45.1% (active).
Next, `COc1ccc(-c2cn[nH]c2-c2ccc(OC)cc2)cc1`: 35.1% (inactive); `CCOC(=O)CC1C(=O)NCCN1c1nc2c(C)cccn2c(=O)c1/C=C1\SC(=S)N(C(C)CC)C1=O` (configuration not stated): 101% (active); `COc1ccc(Nc2ncnc3ccc(Br)cc23)c(OC)c1`: 24.3% (inactive).
The result for `CC(Nc1nc(C(F)(F)F)nc2ccccc12)c1cccs1` (configuration not stated) reads 50.3% (active).
Next, `Cc1[nH]c(C)c(S(=O)(=O)N2CCN(c3cccc(C(F)(F)F)c3)CC2)c1C(=O)N1CCCCC1`: 54.6% (active); `O=C(CCl)Nc1cccc(CP(=O)(c2ccccc2)c2ccccc2)c1`: 27.6% (inactive); `CSc1nc(-c2ccccc2)nc(C(Cl)Cl)n1`: 49.7% (active).
`CC(=O)Nc1ccc(NC(=O)C(C)OC(=O)c2ccccc2C(=O)c2ccc(Cl)c([N+](=O)[O-])c2)cc1` (configuration not stated): the inhibition was 52.9% (active).
For the compound `COc1ccc(CNC(=O)C[C@H]2C[C@H](C(=O)N3CCOCC3)[C@@]3(CCC4CCCC4)c4[nH]c5ccc(Cl)cc5c4CCN3C2=O)cc1OC`, the inhibition was 39.6% (active).
Next, `CC[C@H]1CN2CCc3cc(OC)c(OC)cc3[C@@H]2C[C@@H]1C[C@H]1NCCc2cc(OC)c(OC)cc21`: 51.2% (active).
The result for `C/C(=N\NC(=O)c1ccccc1F)c1ccccn1` reads 52.1% (active).
The result for `CC(Nc1nc(N2CCCC2)nc2ccccc12)c1ccccc1` (configuration not stated) reads 88.5% (active); that for `O=C(NC(=O)c1ccccc1N1CCCCC1)Nc1ccc(Br)cc1`, 86.3% (active); that for `O=C(/C=C/c1ccc(OCc2c(F)cccc2Cl)cc1)N1CCOCC1`, 27.7% (inactive).
As for `Cc1ccc(OCC(O)CN2CCN(CC(O)COc3ccc(C)cc3Cl)CC2)c(Cl)c1` (configuration not stated), the inhibition was 71.1% (active).
Take `COc1ccc(NC(=O)c2cc(-c3cc(OC)c(OC)c(OC)c3)nc3ccccc23)c(OC)c1`: the inhibition was 58.2% (active).
The result for `N#CC1=C(N)Oc2cc(O)ccc2C1C1CCCCC1` (configuration not stated) reads 56.5% (active); that for `COc1ccc(/C=C/C(=O)Nc2ccc(C34CC5CC(CC(O)(C5)C3)C4)cc2)cc1OC`, 85.7% (active); that for `COc1cc(NS(=O)(=O)c2ccc3ccccc3c2)c2ncccc2c1`, 22.5% (inactive).
Next, `COc1cc(SC)ccc1C(=O)Nc1nc(C)cs1`: 43.3% (active); `Cc1cc2cc3c(cc2nc1SCC(=O)Nc1c(C)cccc1C)CCC3`: 60.3% (active).
Consider `COc1cccc2sc(NNC(=O)c3nc4ccccc4s3)nc12`, for which the inhibition is 68.2% (active).
Next, `CC[C@]1(C(=O)OC)[C@H]2C(=O)N(Cc3ccccc3)C(=O)[C@H]2[C@H]2CN=C(SCc3ccc(Cl)cc3)N21`: 52.2% (active); `COc1cccc2sc(N(CCCN(C)C)C(=O)CCS(=O)(=O)c3ccccc3)nc12`: 21.2% (inactive).
Next, `Cc1nnnn1/C(=C\c1ccccc1)C(=O)OCC(=O)N1CC2(C)CC1CC(C)(C)C2` (configuration not stated): 53.4% (active); `O=C(CSc1cccc2cccnc12)N/N=C/c1cccnc1`: 68.1% (active); `COc1cccc(-c2sc3ccc(OC)cc3c2-c2ccc(OCCN3CCCCC3)cc2)c1`: 32.7% (inactive).
Turning to `COc1cccc(CNCCc2c[nH]c3ccccc23)c1OCc1ccccc1F`, the inhibition is 42% (active).
The result for `COc1cc2c(cc1OC)C(C)N(S(=O)(=O)c1cnc(Cl)c(Cl)c1)CC2` (configuration not stated) reads 45.3% (active).
Next, `O=C(Cn1nnc(-c2ccccc2)n1)N/N=C/c1ccc(-c2ccc(Cl)cc2)o1`: 106% (active).
The result for `CN(C)CC(O)COc1ccc(C(C)(C)c2ccc(OCC(O)CN(C)C)cc2)cc1` (configuration not stated) reads 56.8% (active); that for `CC(=O)Oc1c(C(=O)c2nnc(C)o2)c(=O)n(Cc2ccccc2)c2ccccc12`, 36.5% (active); that for `Oc1ccc(Br)cc1/C=N/Nc1ccccn1`, 20% (inactive).
As for `COC(=O)CCNc1ccc2c(c1)OCCO2`, the inhibition was 51.5% (active).
On to `O=C1[C@H]2[C@@H](c3ccc(F)cc3)N3C(=O)N(c4ccc(C(F)(F)F)cc4)C(=O)[C@@]3(Cc3ccccc3)[C@H]2C(=O)N1C1CCCCC1`, for which the inhibition was 48.6% (active).
Next, `CCN1C(=O)c2cccc3c(S(=O)(=O)Nc4ccccc4O)ccc1c23`: 76.6% (active); `O=C(/C(=C/c1cccc(Cl)c1)c1nc2ccccc2[nH]1)c1ccccc1`: 97.6% (active).
The result for `COc1ccc(C2CC(c3ccccc3)=NN2C(=O)c2ccc(Cl)c([N+](=O)[O-])c2)cc1` (configuration not stated) reads 62.6% (active); that for `Cc1ccc(-n2[nH]c(C)c(/C=N/NC(=O)c3cccc([N+](=O)[O-])c3)c2=O)cc1C`, 46.2% (active); that for `O=C(CCCCCn1c(=S)[nH]c2cc3c(cc2c1=O)OCO3)N1CCN(c2ccc(F)cc2)CC1`, 79.3% (active).
With `COc1cc(N=Cc2c(O)[nH]c3ccccc23)cc(OC)c1OC`, the inhibition is 47% (active).
The result for `Cc1cccc(NC(=O)c2nc(S(=O)(=O)Cc3ccccc3)ncc2Cl)c1` reads 50.9% (active); that for `O=C(NNc1ccccc1Cl)C(O)(c1cccc(C(F)(F)F)c1)c1cccc(C(F)(F)F)c1`, 87.9% (active).
The result for `Cc1nc(N=C(N)N)nc2c(C)cccc12` reads 63.3% (active).
Next, `Cc1cc(C(=O)NC2CCCc3c2cnn3-c2cccc(C)c2C)c(C)o1` (configuration not stated): 91% (active); `CCCc1nc(NCc2ccc3c(c2)OCO3)c2nnn(Cc3ccccc3Cl)c2n1`: 91.5% (active).
On to `Cc1cc(=O)oc2cc(OCC3CC(c4ccccc4Cl)=NO3)ccc12` (configuration not stated), for which the inhibition is 117% (active).
On to `COc1ccc(C2=Nn3c(nnc3-c3ccccc3OC)SC2)cc1OC1CCCC1`, for which the inhibition was 68.2% (active).
Take `COc1ccc(-c2ccc(Nc3ccc(S(=O)(=O)N4CCCC4)cc3)nn2)cc1OC`: the inhibition is 77.8% (active).
Turning to `Cn1cc(/C=C/c2nc3ccccc3c(=O)n2-c2cccc([N+](=O)[O-])c2)c2ccccc21`, the inhibition is 90.7% (active).
Consider `O=C(c1[nH]ncc1-c1ccc(Cl)cc1)C1CO1` (configuration not stated), for which the inhibition is 45.8% (active).

What is called inhibition is the change of the read-out against control, counted positive when it falls.

For the origin of these results see PubChem BioAssay AID504607 (Sanford-Burnham Center for Chemical Genomics, 2011).
